# GPT2 inh: Primary qHTS assay for inhibitors of Glutamate pyruvate transaminase 2 (GPT2); Recombinant GPT2, coupled pyruvate oxidase/HRP Amplex Red fluorescence; Potency, µM (series often up to 57.7 µM), actives largely listed as inhibitors; actives 0.25% (n = 100,000); AID 1671188, 2021; also: nearly all actives have a fitted effect of over 60% in size
#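 Fluorescence of coupled pyruvate oxidase/HRP/Amplex Red system (50uM Amplex, 30 min, dark) reports pyruvate formed by GPT2. Enzyme reaction: 10ng/uL GPT2, 2mM L-alanine, 250uM a-KG, 30 min room temperature, pH 7.5; 50uM AOA control.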
# Luciferase inh: Firefly luciferase inhibition profiling of diverse chemical library using quantitative high-throughput screening. Luciferin 4-monooxygenase (Photinus pyralis), P08659. purified P. pyralis luciferase, luminescence, biochemical. actives 2.5% (n = 76,000). Potency, µM (highest dose often 115 µM), most hits filed as inhibitors. AID 1347043, 2019; also: nearly all actives have a fitted effect of over 65% in size
#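 FLuc 10nM, D-luciferin 10uM, ATP 10uM, Mg acetate 10mM, Tris acetate pH 7.5, Tween/BSA; cpd qHTS; enzyme added last; CCD luminescence.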
# HEK293 tox: Cytotoxic Profiling in HEK 293 Cell Line of Diverse Libraries Using Quantitative High-Throughput Screening. actives 6.6% (n = 94,000). Potency, µM (top dose mostly 115 µM), hits mostly inhibitors. AID 1345083, 2018. HEK 293 viability, ATP luminescence (CellTiter-Glo), 48-72 h; also: nearly all actives have a fitted effect of over 60% in size
#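 ATP-coupled CellTiter-Glo luminescence served as viability read-out, recorded 10 min after reagent addition at room temperature. HEK 293 cells, 250 cells/well, had been incubated with pintool-transferred compound for 48 or 72 hr at 37 degree Celsius.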
# NPR1 antag: Natriuretic polypeptide receptor (hNpr1) antagonism - Primary qHTS; actives 1.6% (n = 76,000); AID 1347048, 2019; Atrial natriuretic peptide receptor 1 (Homo sapiens), P16066; HEK293 hNpr1 GloSensor cGMP, ANP-stimulated luminescence; Potency, µM (titrated, usually from 46.3 µM), usual class: inhibitors; calls by dose curve; also: nearly all actives have a fitted effect of over 60% in size
#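 Compound pre-incubated 30 min at room temperature on GloSensor-loaded HEK293 cells stably carrying hNpr1 and the pGS-40F cGMP biosensor. Stimulation uses hNppA at 0.1 nM final; luminescence is taken at baseline and 20 min post-agonist.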
# NIH3T3 tox: Cytotoxic Profiling in NIH 3T3 Cell Line of Diverse Libraries Using Quantitative High-Throughput Screening. AID 1345082, 2018. actives 4.3% (n = 94,000). NIH 3T3 viability, CellTiter-Glo ATP luminescence, 48-72 h. Potency, µM (titrated, usually from 96.7 µM), usual class: inhibitors; also: nearly all actives have a fitted effect of over 55% in size
#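 Cytotoxicity is measured as loss of cellular ATP: NIH 3T3 cells (400/well) are exposed to compound for 48 or 72 hr at 37 °C, then CellTiter-Glo luminescence is imaged after 10 min at room temperature.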
# NPR1 antag cnf: Natriuretic polypeptide receptor (hNpr1) antagonism - Confirmation. Potency, µM (series often up to 57.6 µM), most hits filed as inhibitors. HEK293 hNpr1 cGMP GloSensor luminescence, ANP-stimulated. actives 76% (n = 1,400). shares compounds with NPR1 antag; calls by dose curve; also: nearly all actives have a fitted effect of over 70% in size
# Npr2 selectivity: Natriuretic polypeptide receptor (hNpr2) antagonism - Subtype selectivity assay. shares compounds with NPR1 antag. HEK293 hNpr2 GloSensor cGMP luminescence, CNP-stimulated. Potency, µM (titrated, usually from 57.6 µM), actives largely listed as inhibitors. actives 67% (n = 1,400). AID 1347046, 2019; calls by dose curve; also: nearly all actives have a fitted effect of over 70% in size
# Target sequence (P20594 whole entry, looked up): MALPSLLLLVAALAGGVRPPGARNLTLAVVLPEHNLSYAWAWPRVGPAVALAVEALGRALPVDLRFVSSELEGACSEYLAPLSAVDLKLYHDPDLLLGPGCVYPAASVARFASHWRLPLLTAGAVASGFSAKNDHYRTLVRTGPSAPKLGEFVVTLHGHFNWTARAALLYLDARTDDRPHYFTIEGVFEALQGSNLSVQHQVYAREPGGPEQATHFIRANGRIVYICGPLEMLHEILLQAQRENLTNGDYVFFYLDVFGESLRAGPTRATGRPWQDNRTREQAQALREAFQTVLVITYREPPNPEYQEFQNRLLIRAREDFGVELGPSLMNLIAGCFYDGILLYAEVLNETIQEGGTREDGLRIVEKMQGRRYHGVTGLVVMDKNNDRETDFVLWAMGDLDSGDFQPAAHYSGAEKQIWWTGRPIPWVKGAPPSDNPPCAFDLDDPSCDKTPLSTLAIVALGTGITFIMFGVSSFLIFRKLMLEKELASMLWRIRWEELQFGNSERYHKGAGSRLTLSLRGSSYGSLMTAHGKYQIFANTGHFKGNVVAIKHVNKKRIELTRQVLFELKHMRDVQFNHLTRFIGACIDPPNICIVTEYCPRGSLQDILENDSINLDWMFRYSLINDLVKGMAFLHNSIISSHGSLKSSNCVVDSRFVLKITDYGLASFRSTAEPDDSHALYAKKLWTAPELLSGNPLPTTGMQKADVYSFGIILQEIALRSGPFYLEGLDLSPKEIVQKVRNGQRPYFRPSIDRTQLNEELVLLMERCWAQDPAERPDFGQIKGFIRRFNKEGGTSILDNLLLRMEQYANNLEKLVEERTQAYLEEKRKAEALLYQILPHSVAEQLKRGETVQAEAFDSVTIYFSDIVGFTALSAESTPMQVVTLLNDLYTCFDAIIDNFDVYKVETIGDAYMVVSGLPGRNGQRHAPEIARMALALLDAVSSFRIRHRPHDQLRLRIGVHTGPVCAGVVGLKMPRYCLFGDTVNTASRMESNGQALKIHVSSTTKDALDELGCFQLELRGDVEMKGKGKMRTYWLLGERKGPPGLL
# FLuc inh counter: Natriuretic polypeptide receptor (hNpr1) antagonism - Confirmation firefly luciferase (FLuc) inhibition counterscreen; purified FLuc enzyme, luminescence, Km substrate; Potency, µM (series often up to 57.6 µM), actives largely listed as inhibitors; actives 0.7% (n = 1,400); shares compounds with NPR1 antag
# GloSensor cGMP: Natriuretic polypeptide receptor (hNpr1) antagonism - Counterscreen GloSensor control cell line; HEK293 GloSensor cGMP, SNP-stimulated, luminescence; Potency, µM (top dose mostly 57.6 µM), actives largely listed as inhibitors; shares compounds with NPR1 antag; actives 69% (n = 1,400); calls by dose curve; also: nearly all actives have a fitted effect of over 70% in size
# Numbers stand for hits; n = inactive; u = inconclusive; x = not tested or not shown. Sampled rows, rich in hits. Any-hit rate of the full collection: about 10%. Unless noted, calls follow the shape of the dose curve; as a rule, active = well fitted curve in the direction sought with a large enough effect; inconclusive = small, poorly fitted or top-dose-only effect, or another doubt; inactive = no such curve, though single readings can be large; an effect the other way counts as inactive or inconclusive.
SMILES,GPT2 inh,Luciferase inh,HEK293 tox,NPR1 antag,NIH3T3 tox,NPR1 antag cnf,Npr2 selectivity,FLuc inh counter,GloSensor cGMP
CC(=O)NCCC(=O)N1Cc2ccccc2CC2(CCCN(Cc3cccnc3)C2)C1 (centres undefined),u,x,n,x,n,x,x,x,x
CCCCOc1ccc(C(=O)N2CCC(Cc3nc(-c4ccccc4)no3)CC2)cc1,n,n,u,10µM,u,17.2µM,13.7µM,n,12.2µM
O=C(c1ccc(Cl)cc1Cl)N1CCN(c2cc(-c3ccccc3)[nH]n2)CC1,n,n,20µM,10µM,32µM,14µM,19µM,n,14µM
Fc1ccc(Nc2cnc3ccc(N4CCOCC4)nn23)cc1F,n,n,u,n,u,x,x,x,x
COc1ccc(-c2nccn3cc(C(=O)NCc4cccnc4)nc23)cc1,n,n,n,11.2µM,u,24.3µM,19.3µM,n,n
CSc1ccc(NC(=O)c2ccc3c(c2)N(C)C2CCCCCN2C3=O)cc1 (centres undefined),n,u,u,u,u,x,x,x,x
NC(=O)Cc1c[nH]c2ncc(-c3ccccc3C(F)(F)F)cc12,n,n,u,u,n,31µM,u,n,35µM
O=C(c1ccc2c(c1)OCO2)N1CCC(Cc2nc(-c3ccc(F)cc3)no2)CC1,n,n,u,2.5µM,u,2.4µM,2.2µM,n,1.7µM
CC1(c2ccccc2)N(Cc2ccccc2)C(=O)OC12CCN(C(=O)c1cccc(Cl)c1)CC2 (centres undefined),n,n,n,n,u,x,x,x,x
Cc1noc(-c2cccn3c(CNC(=O)c4ccccc4)nnc23)n1,n,n,n,n,n,x,x,x,x
CC(C)c1ccc(C(=O)N2CCC(Cc3nc(-c4ccc(F)cc4)no3)CC2)cc1,n,n,u,1.4µM,u,1.4µM,1.7µM,n,1.4µM
O=C1O[C@@H]2[C@H]3[C@@H]([C@H]1C[C@H]2O)N(c1ccccc1)C(=S)N3Cc1ccccc1,n,n,n,n,n,x,x,x,x
Cc1ccc(CNC(=O)C2(CCO)CCN(Cc3ccccc3)C2)o1 (centres undefined),n,n,n,n,n,x,x,x,x
COC(=O)[C@@H]1Cc2c([nH]c3ccccc23)[C@H]2C[C@@H](NCCCn3ccnc3)C[C@@H](c3ccccc3F)N21,n,n,u,n,7.1µM,n,n,n,n
CC(C)N1C(=O)CO[C@H]2CCN(Cc3ccccc3Cl)CC[C@@H]21,n,n,u,2.8µM,u,7.9µM,11µM,n,6.3µM
COc1cccc(S(=O)(=O)N2CCC3(CC2)CC(N(C)Cc2ccccc2)CCO3)c1 (centres undefined),n,n,u,u,u,u,u,n,u
O=C(NCc1ccccc1F)c1ccc2c(c1)CN(Cc1ccncc1)CCO2,n,n,u,12.6µM,n,17.2µM,17.2µM,n,10.9µM

# Source: PubChem BioAssay (National Center for Advancing Translational Sciences (NCATS))
